From PubChem BioAssay (NCI)
About 83,000 compounds went through this panel and 20% of them were active in at least one assay; those are over-represented in the sample as a whole.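 Cell lines were cultured in 96-well plates, exposed to a single compound concentration, and assessed for percent growth 48 hours later.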 Values without a mark were called inactive. Calls of active or inactive are those of the source. The calls were made as follows: active = growth percent below 10; inactive = the rest.

Assays:
Assay in all cases: NCI-60 one-dose screen, 48 h (100 = growth as untreated, 0 = no growth, -100 = all killed)
Details in all cases: 10 µM unless noted
[1] = tested on: K-562 leukemia
[2] = tested on: MALME-3M melanoma
[3] = tested on: MDA-MB-231 breast
[4] = tested on: RXF 393 renal
[5] = tested on: SF-268 CNS
[6] = tested on: SF-295 CNS
[7] = tested on: SF-539 CNS
[8] = tested on: UACC-257 melanoma
[9] = tested on: M14 melanoma
[10] = tested on: HCT-15 colon
[11] = tested on: HT29 colon
[12] = tested on: SNB-75 CNS
[13] = tested on: SNB-19 CNS
[14] = tested on: U251 CNS
[15] = tested on: PC-3 prostate
[16] = tested on: SK-MEL-5 melanoma
[17] = tested on: UACC-62 melanoma
[18] = tested on: LOX IMVI melanoma
[19] = tested on: SK-MEL-28 melanoma
[20] = tested on: SK-MEL-2 melanoma

Structure (SMILES) | growth [1] | growth [2] | growth [3] | growth [4] | growth [5] | growth [6] | growth [7] | growth [8] | growth [9] | growth [10] | growth [11] | growth [12] | growth [13] | growth [14] | growth [15] | growth [16] | growth [17] | growth [18] | growth [19] | growth [20]
O=C(NNc1nc2cc(F)ccc2n2c(CN3CC4(COC4)C3)ccc12)c1cnccn1 | 13.4% | 19.5% | 30.6% | 39.2% | 22.8% | 14.3% | 3.55% (active) | -8.36% (active) | -26.4% (active) | 33.1% | 28.6% | 63.1% | 29.4% | 11.6% | 38.9% | -20.3% (active) | 5.57% (active) | 19.1% | 20.6% | 49.7%
O=C(CCN1C(=O)/C(=C/c2ccccc2F)SC1=S)N1CCOCC1 | 32.2% | 74.1% | 71% | 41.2% | 101% | 97.8% | 87.8% | 89.8% | 80.5% | 45.5% | 87.1% | 94% | 99% | 94.4% | 108% | 96.9% | 82.7% | -34.1% (active) | 85.1% | 113%
CC(C)(C)Nc1nc2c(OCCc3ccccc3)cccn2c1-c1cccc(F)c1 | 1.65% (active) | -10.8% (active) | -40.9% (active) | -43% (active) | 18.8% | -38.2% (active) | -62.6% (active) | 1.34% (active) | -3.59% (active) | -60.2% (active) | -14.2% (active) | 33.2% | 20.4% | -43.8% (active) | -4.7% (active) | -82.4% (active) | -7.68% (active) | -83.1% (active) | 15% | -81.2% (active)
O=[N+]([O-])c1ccc(O)c2ncccc12 | 12.6% | 38% | 31.9% | 41.6% | 37.2% | 23.1% | 23.2% | 16.5% | 31.9% | 21.3% | 20% | 48.5% | 23.8% | 17.2% | 31.3% | 15.3% | 10.5% | 25.2% | 29.1% | 78.3%
COc1cc2cc(Oc3ccc(NC(=O)c4cccc(C(F)(F)F)c4)cc3)c(C)nc2cc1OCCN1CCCCC1 | -48.2% (active) | -86.1% (active) | -100% (active) | -16% (active) | 81.5% | 7.09% (active) | -68.8% (active) | -87.3% (active) | -86.7% (active) | -88.8% (active) | -50.7% (active) | 90.8% | 90.2% | -63.8% (active) | 33.1% | 38.7% | -65.8% (active) | -93.6% (active) | -88.5% (active) | 74%
COc1cccc(-c2nn(-c3ccccc3)cc2-c2ccnc(N3CCN(C(=O)Nc4ccc(F)cc4)CC3)c2)c1 | 30.8% | 76.7% | 52.6% | 63.4% | 85.3% | 64.8% | 66.9% | 85.8% | 32.4% | 35.8% | 70% | 66.5% | 64.5% | 67.4% | 44.3% | 42.5% | 43.8% | 59% | 69.6% | 51.1%
O=C(O)CCCCCN1C(=O)/C(=C/c2ccc(O)c(O)c2)SC1=S | 100% | 97.5% | 91.8% | 124% | 103% | 99.3% | 96% | 108% | 106% | 101% | 116% | 95.1% | 96.1% | 103% | 117% | 98.9% | 96.8% | 108% | 102% | 140%
CC(=O)Oc1ccccc1C(=O)Nc1ccc(C(=O)/C=C/c2cccs2)cc1 | 101% | 104% | 113% | 126% | 107% | 99.1% | 107% | 113% | 107% | 96.7% | 110% | 113% | 101% | 99.4% | 103% | 101% | 98.3% | 100% | 106% | 122%
